Hit rate of the full screen: of about 4,100 compounds, about 1,600 (39%) were called active. Not shown: some 25% with an inconclusive outcome. The call rests on the fitted dose curve; in most records, active means well fitted inhibition curve with a large enough effect; inconclusive means small, poorly fitted or top-dose-only effect; inactive means no such curve, though single readings can be large or run the other way. The list shows a part of the results.
experiment: qHTS Validation assay for Inhibitors of Plasmodium falciparum Dd2 growth in vitro; further: nearly all actives have a fitted effect of over 70% in size; conditions: P. falciparum Dd2 in RBCs, SYBR Green growth, 72 h; series mostly up to 28.7 µM; activity change, negative = inhibition: at the top concentration
In short: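 P. falciparum Dd2-infected red blood cells (2.5% hematocrit, 0.3% parasitemia) grown 72 h at 37 °C under 5% O2 with compounds in a titration, 29 uM to 0.5 nM final. Growth read as SYBR Green-1 fluorescence after ~16 h lysis; artesunate 300 nM as positive control.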
On the % scale 0 is the no-effect control and ±100 the full control effect; potency means the concentration at half of the fitted maximal effect.

SMILES | Potency | activity change, negative = inhibition
COc1ccccc1CN1CCC(CNC(=O)c2cnn(-c3cccc(Cl)c3)c2C2CCN(C(=O)OC(C)(C)C)CC2)CC1 | 7.5 µM (active) | –
COCc1nncn1C1CCN(C(=O)c2ccc(C)c(C)c2)CC1 | – | 26.5% (inactive)
O=C(CCc1nc2cccnc2n1Cc1ccccc1)NCc1cccc(Cl)c1 | – | 12.7% (inactive)
N=c1c2c(n(Cc3ccc(F)cc3)c3c1CCC3)CCC2 | 3.35 µM (active) | –
CCOc1cc(C2c3c(oc4ccccc4c3=O)C(=O)N2Cc2ccc3c(c2)OCO3)ccc1O (stereo not given) | – | 7.62% (inactive)
c1ccc2cc3c(NCCN4CCOCC4)ccnc3cc2c1 | 1.68 µM (active) | –
C#CCN1c2ccccc2Sc2cccnc21 | 6.68 µM (active) | –
Cc1ccc(NC(=O)Cn2ccnc2)cc1C | – | 49.5% (inactive)
Cc1cc(C)c2nc(N3CCC(C(=O)N4CCCC4)CC3)sc2c1 | – | 15.7% (inactive)
O=C(NCc1cc(F)ccc1F)C1CCN(c2cn[nH]c(=O)c2)C1 (stereo not given) | – | 14% (inactive)
Oc1c(C(Nc2nccs2)c2ccc(C(F)(F)F)cc2)ccc2cccnc12 (stereo not given) | 5.31 µM (active) | –
Cc1ccc(N=Nc2ccc(O)c3ncccc23)cc1 | – | 62.4% (inactive)
COc1cc2c(cc1O)CC[n+]1cc3c(OC)c(OC)ccc3cc1-2 | 7.5 µM (active) | –
Cc1cc(Nc2cc(Cl)cc(Cl)c2)nc(N)n1 | 6.68 µM (active) | –
Cc1cc(F)ccc1NC(=O)Cn1c(=O)ccc2cc(S(=O)(=O)N3CCC(C)CC3)ccc21 | – | 1.53% (inactive)
Cc1ccc(C)c(Oc2c(C(F)(F)F)oc3c(CN4CCN(C)CC4)c(O)ccc3c2=O)c1 | 0.75 µM (active) | –
COc1ccc(OC)c(-n2c(-c3cccc(O)c3)n[nH]c2=S)c1 | 4.22 µM (active) | –
CCc1nc2c(c(-c3ccc(O)cc3)n1)CCN(Cc1ccc(OC)cc1)CC2 | 6.68 µM (active) | –
C/C(=N\Nc1ncnc2sc(C)c(C)c12)c1ccccn1 | 1.33 µM (active) | –
CCOc1ccc(CN2CC[C@@](C)(O)[C@H](N3CCCC3)C2)cc1 | – | -16.2% (inactive)
CCn1nc(C)cc1C(=O)N1Cc2cnn(Cc3ccc(F)cc3)c2C1 | – | 5.55% (inactive)
CC(C)C[C@@H](NC(=O)[C@@H](O)[C@H](N)Cc1ccccc1)C(=O)O | 2.99 µM (active) | –
COC(=O)c1ccc2nc(C)cc(Nc3ccc(O)cc3)c2c1 | 9.44 µM (active) | –

SMILES | Potency | activity change, negative = inhibition
O=C(CCl)N(c1ccccc1)c1c[nH]c2ccccc12 | 2.11 µM (active) | –
CCc1cccc(-n2c(=O)c3cccnc3n2CC(=O)Nc2ccc(F)c(C)c2)c1 | 2.66 µM (active) | –
CCC(C)c1ccc(NC(=O)c2cccnc2)cc1 (stereo not given) | – | -5.75% (inactive)
CC[C@@H](NC(C)=O)C(=O)N1CCOc2c(cc(-c3cccs3)cc2OC)C1 | – | 59.3% (inactive)
COc1cnc(-c2ccccn2)nc1Oc1ccc(C(C)(C)C)cc1 | – | 66.3% (inactive)
Cc1nn2c(c1-c1ccccc1Oc1ccccc1)N(Cc1cccc(O)c1)CCC2 | 10.9 µM (active) | –
O=C(c1ccccc1OCC1CCCN(Cc2ccncc2F)C1)N1CCCC1 (stereo not given) | 10.6 µM (active) | –
Cc1ccc(-n2cc(CNCCc3ncc(C)[nH]3)c(-c3ccc(F)cc3)n2)cc1 | 15 µM (active) | –
CC(C)CNC(=O)CN1CN(c2ccccc2)C2(CCN(C(=O)NC3CCCCC3)CC2)C1=O | 15 µM (active) | –
Cc1nc(-c2cccc(Cl)c2)n(CC(=O)Nc2ccc(C(F)(F)F)cc2)c(=O)c1CCO | 13.3 µM (active) | –
O=C(Nc1cc(C(F)(F)F)cc(C(F)(F)F)c1)Nc1cnn(-c2ccc([N+](=O)[O-])cc2)c1C(F)(F)F | 6.68 µM (active) | –
Cc1cc(Cl)ccc1NC(=O)N1C[C@H](c2nc(-c3cccnc3)no2)[C@@H](C)C1 | – | -5.05% (inactive)
O=S(=O)(c1ccc(Cl)cc1)N1CCN(C(=S)NCC2CCCO2)CC1 (stereo not given) | 1.88 µM (active) | –
COCCNc1cc(N2CCN(C3CCCCC3)CC2)c2noc3c2c1C(=O)c1ccccc1-3 | 15 µM (active) | –
COC(=O)c1ccc(Nc2ncnc3c2nc2n3CCCC2)cc1 | – | -21.5% (inactive)
NC1CCCCN(C(=O)CCc2n[nH]c3c2CCCC3)C1 (stereo not given) | – | 55.9% (inactive)
O=C(C1CCC1)N1CCCCCC1c1nnc(-c2ccccc2)o1 (stereo not given) | – | -20.8% (inactive)
COc1ccc2[nH]c(C)c(CCN(Cc3cccs3)C(=S)Nc3ccccc3)c2c1 | 2.66 µM (active) | –
Nc1ccc2nc(-c3cccs3)[nH]c2c1 | – | -28.3% (inactive)
Cc1cc(Nc2cccc(C(F)(F)F)c2)nc2ccc(NC(=O)c3cncc(Br)c3)cc12 | 2.37 µM (active) | –
COc1ccc(C(=O)NC2(C(F)(F)F)C(=O)NC(C)=C2C#N)cc1 (stereo not given) | – | 25% (inactive)
CC(C)n1nc(OC(C)(C)C(=O)NCCc2cccnc2)c2cc(CN3CCOCC3)ccc21 | – | -3.54% (inactive)
Oc1ccc(-c2ccccc2)cc1CN1CCCCCC1 | 0.266 µM (active) | –

SMILES | Potency | activity change, negative = inhibition
COCCN1Cc2ccc(NCC(C)C)nc2C(C)(C(=O)Nc2ccncc2)C1 (stereo not given) | 21.7 µM (active) | –
COCCN1C(=O)CS(=O)(=O)C12CCN(C(=O)c1cc(C)ccc1C)CC2 | – | -2.68% (inactive)
COc1ccccc1Nc1cnc2ccc(-c3ccc(F)cc3)nn12 | 6.85 µM (active) | –
Oc1ccc(-c2n[nH]c(=S)n2-c2ccc3c(c2)OCCO3)c(O)c1 | 2.66 µM (active) | –
O=C(COC(=O)c1ccc(-n2cnnn2)cc1)c1ccc(Br)cc1 | – | 22.8% (inactive)
COC(=O)c1ccc(NC(=O)Nc2cccc(F)c2)cc1 | – | -29.7% (inactive)
COC1CN(c2ccc(C)cc2)C12CCN(C(=O)CCc1nc3ccccc3s1)CC2 (stereo not given) | 10.6 µM (active) | –
CCC(C)NC(=O)CSc1nc2cc3c(cc2c(=O)n1CCCC(=O)NCc1ccc2c(c1)OCO2)OCO3 (stereo not given) | – | 35.5% (inactive)
COC1CCOC2(CCN(C(=O)CCn3nc(C)cc3C)CC2)C1 (stereo not given) | – | 14% (inactive)
CC(Sc1nc2ccccc2c(=O)n1C)C(=O)N(C)C1CCCCC1 (stereo not given) | 5.31 µM (active) | –
O=C(COc1ccc2ccccc2c1)Nc1nccs1 | – | 15.3% (inactive)
CCCCOc1cccc(C(=O)N(Cc2ccc(Br)o2)C2CCS(=O)(=O)C2)c1 (stereo not given) | – | 0% (inactive)
CCc1noc(-c2cccn3c(CNC(=O)Cc4ccc(Cl)cc4)nnc23)n1 | – | -12.7% (inactive)
CCn1cc(CN2CC(Oc3ccc(-c4noc(-c5ccncc5)n4)cc3)C2)cn1 | 13.3 µM (active) | –
CCOc1ccc(NC(=O)Nc2cc(OCC(F)(F)F)cc(OCC(F)(F)F)c2)cc1 | 13.3 µM (active) | –
COCCNC(=O)c1nc(-c2ccc([S+](C)(=O)[O-])cc2)c2ccccn12 | – | -0.0535% (inactive)
CCN(CCCNC(=O)c1nn(-c2ccc(OC)c(Cl)c2)c(=O)c2c1c1ccccc1n2C)c1cccc(C)c1 | 15 µM (active) | –
COc1cc(C2CC(=O)N(Cc3ccc(F)cc3)c3ccccc3S2)cc(OC)c1OC (stereo not given) | 2.11 µM (active) | –
COC(=O)c1ccc2nc(C[C@@H]3C[C@@H](C(C)C)[C@H](CNC4CCCCC4)C=C3C)[nH]c2c1 | 8.41 µM (active) | –
CC(C)N1CCC(NC(=O)NC2CCCCC2)CC1 | – | 42.7% (inactive)
O=C(Cc1cccc(F)c1)N1CCC(Oc2ccccc2-c2nc(C3CC3)no2)C1 (stereo not given) | – | -21.5% (inactive)
COc1ccc(S(=O)(=O)Nc2ccc(C)n(CC(=O)Nc3ccccc3)c2=O)cc1 | 2.66 µM (active) | –
C[C@]1(CO)[C@H]2Cc3sc(NC(=O)c4cccc(F)c4)nc3[C@@H](CC(=O)N3CCOCC3)[C@]2(C)CC[C@H]1O | 8.41 µM (active) | –

SMILES | Potency | activity change, negative = inhibition
COc1ccccc1C1CC(c2ccccc2)=NN1C(=O)c1ccccc1 (stereo not given) | 2.37 µM (active) | –
Cc1cn2nc(-c3nc(C4CCCN(C(=O)Cc5ccsc5)C4)no3)cc2c(=O)[nH]1 (stereo not given) | – | 2.56% (inactive)
CCOC(=O)c1c(S(=O)(=O)N2CCC(C(=O)Nc3ccc(OCC)cc3)CC2)c(C)n(C)c1C | – | 0% (inactive)
CC1(C)C(=O)N(Cc2ccccc2)[C@H]2CN(CC3CCOCC3)C[C@@H]2[S+]1(=O)[O-] | – | 7.69% [at 43.1 µM] (inactive)
Cc1cccc(C(=O)N2CCc3cc(CNC(=O)c4ccc(Br)o4)ccc32)c1 | 9.44 µM (active) | –
COc1ccc(C2C=C(c3ccccc3)Nc3nc(NS(=O)(=O)c4ccccc4)nn32)cc1 (stereo not given) | – | -0.914% (inactive)
COc1ccccc1NC(=O)C1=C(C)Nc2ncnn2C1c1ccccc1C(=O)O (stereo not given) | – | 31.6% (inactive)
Oc1ccc(-c2nc(C3CC3)nc3c2CCN(CC2CCCCC2)CC3)cc1 | 4.73 µM (active) | –
O=C(NCCC1=CCCCC1)C1CCN(C(=O)c2ncn3c2COC(c2ccccc2)C3)CC1 (stereo not given) | – | 36.1% (inactive)
O=C(NCc1ccco1)C1CCc2sc(C(=O)N3CCCCCC3)cc2C1 (stereo not given) | – | -4.94% (inactive)
Cc1ccccc1NC(=O)Nc1ccc2nc(N3CCN(C)CC3)cc(C)c2c1 | 1.5 µM (active) | –
CCOC(=O)c1cccc(NC(=O)CCn2c(-c3ccc(F)cc3)cc(C(=O)OCC)c2C)c1 | 0.075 µM (active) | –
Cc1sc2ncnc(SC(C)C(=O)N3c4ccccc4Sc4ccccc43)c2c1C (stereo not given) | – | -2.6% (inactive)
COCc1ccc2c(c1)c(OC(C)(C)C(=O)NCC1CCOCC1)nn2Cc1cccnc1 | – | 22.6% (inactive)
CN(C)CCCNc1ccc(-c2cc(Nc3cccc(Cl)c3)ncn2)cn1 | 9.44 µM (active) | –
CCc1cc(C(=O)c2ccccc2)c(N)s1 | – | 35.9% (inactive)
COCCOCC1(CNC(=O)c2cnccn2)C[C@@H](O)[C@@H](O)C1 (stereo not given in full) | – | 54.4% [at 43.1 µM] (inactive)
O=C1NCCCCCCN(C(=O)C2CCC2)[C@H]2C[C@H](c3nc(-c4cccnc4)no3)C[C@@H]12 | – | 3.93% (inactive)
COc1ccc(Cn2c(C3CCN(C(=O)Cc4ccc(F)cc4)CC3)n[nH]c2=O)cc1 | – | -12.2% (inactive)
Oc1ccc(-c2ccc(-c3nc(CCc4ccccc4)no3)cn2)cc1 | – | 0% (inactive)
CC(C)C(=O)NC(c1ccc([N+](=O)[O-])cc1)c1c(O)ccc2ccccc12 (stereo not given) | 13.3 µM (active) | –

Source: PubChem BioAssay AID1347416 (National Center for Advancing Translational Sciences (NCATS), 2020)
